From PubChem BioAssay (Tox21) come the findings set out here.

SMILES strings stand for the structures. A number with no mark means an inactive call. Results filed as inconclusive are left out. Calls of active or inactive are those of the source. Unless noted, calls come from the whole dose curve; as a rule, active = well fitted curve in the direction sought with a large enough effect in the repeat runs; inconclusive = weak or mixed curves; inactive = no such curve, though single readings can be large; an effect the other way counts as inactive or inconclusive.

The nature of test [1]: qHTS assay to identify small molecule agonists of the estrogen receptor alpha (ER-alpha) signaling pathway in the presence of an antagonist - cell viability counter screen (AID 1259386).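 Note: series mostly up to about 92 µM; cells exposed to compounds for 22 h at 37 °C before the viability read; nearly all actives have a fitted effect of over 30% in size.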 An outline of the steps: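 The test measures whether compounds kill ER-alpha reporter cells (VM7Luc4E2) under antagonist co-treatment (ICI-182,780, 10.0nM). Fluorescence from CellTiter-Fluor is read after a 22hr exposure.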
On the technique in general: Quantitative high-throughput screening tests each substance at several concentrations.

Test [2] concerns the target Progesterone receptor (Homo sapiens) (UniProt P06401). Put plainly: qHTS assay to identify small molecule agonists of the progesterone receptor (PR) signaling pathway (AID 1346784; calls by dose curve; note: nearly all actives have a fitted effect of over 30% in size). An outline of the steps:
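Agonist qHTS: compounds pinned onto 3,000 PR-UAS-bla HEK 293T cells per well in charcoal-stripped serum medium, 16hr at 37C, then beta-lactamase activity measured by LiveBLAzer FRET fluorescence after 2 hours at room temperature.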

Test [3] shares this target. Kind of test: qHTS assay to identify small molecule antagonists of the progesterone receptor (PR) signaling pathway (AID 1346795; active = well fitted inhibition curve with a large enough effect in the signal ratio in the repeat runs, not every such curve was filed as active; the % refers to the signal ratio; note: potency is the fitted concentration of half-maximal effect). The method in brief:
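Antagonist mode with agonist R5020 at 1 nM final and 16 hr incubation at 37C. Reporter was beta-lactamase driven by UAS in HEK293T (PR-UAS-bla), 2% charcoal-stripped serum; signal from LiveBLAzer FRET substrate, 2 hr at room temperature.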

Test [4] can be described thus: qHTS assay to identify small molecule antagonists of the TGF-beta/Smad signaling pathway - cell viability counter screen (AID 1346824). Note: nearly all actives have a fitted effect of over 50% in size. The method in brief: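 SBE-bla HEK 293T cells, incubated overnight, then compound plus 0.25 ng/mL TGF-beta1 (stock added) for 5 hr at 37 C. Viability was read in the same wells by CellTiter-Glo luminescence after 30 min at room temperature.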

Test [5] in a line: qHTS assay to identify small molecule agonists of the TGF-beta/Smad signaling pathway - cell viability counter screen (AID 1346829). Note: top concentration of the series differs between compounds; nearly all actives have a fitted effect of over 45% in size. The method in brief:
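Here the cytotoxicity of library compounds is measured in SBE-bla HEK 293T cells treated for 5 hr, using CellTiter-Glo added to wells already read for the beta-lactamase reporter.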

Test [6] is described as follows: qHTS assay to identify small molecule agonists of the TGF-beta/Smad signaling pathway (AID 1346859; active = well fitted activation curve with a large enough effect in the signal ratio in the repeat runs, not every such curve was filed as active; the % refers to the signal ratio; note: series mostly up to about 77 µM). An outline of the steps: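 Fluorescence (ex 405 nm; em 460 and 530 nm) was read 2 h after LiveBLAzer FRET substrate at RT. The preceding compound treatment of overnight-plated SBE-bla HEK293T cells lasted 5 h at 37 C.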
For test [7], the target named is Thyrotropin-releasing hormone receptor (Homo sapiens) (UniProt P34981). Put plainly: qHTS assay to identify small molecule antagonists of the thyrotropin-releasing hormone receptor (TRHR) signaling pathway (AID 1346877; active = well fitted inhibition curve with a large enough effect in the repeat runs, not every such curve was filed as active; note: series mostly up to about 51 µM). An outline of the steps: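 Overnight-plated (18 h, 37 °C) HEK293 cells expressing TRHR were dye-loaded 2 h, treated with compound, then stimulated with TRH at 1 nM final. Fluorescence intensity was captured every second for 3 min.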
Sequence of Thyrotropin-releasing hormone receptor (Homo sapiens) (P34981 whole entry, looked up): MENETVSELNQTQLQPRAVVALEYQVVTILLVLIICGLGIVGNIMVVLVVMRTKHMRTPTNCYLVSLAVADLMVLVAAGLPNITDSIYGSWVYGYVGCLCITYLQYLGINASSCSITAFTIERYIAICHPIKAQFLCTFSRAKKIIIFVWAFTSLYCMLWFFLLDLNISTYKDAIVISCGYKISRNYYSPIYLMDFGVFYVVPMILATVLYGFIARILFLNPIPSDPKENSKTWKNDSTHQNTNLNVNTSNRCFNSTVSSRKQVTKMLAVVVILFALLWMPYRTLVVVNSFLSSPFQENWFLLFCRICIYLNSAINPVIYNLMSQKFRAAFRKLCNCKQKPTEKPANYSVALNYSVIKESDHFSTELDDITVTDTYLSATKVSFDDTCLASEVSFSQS

For test [8] the target is unchanged. Put plainly: qHTS assay to identify small molecule agonists of the thyrotropin-releasing hormone receptor (TRHR) signaling pathway (AID 1346891; calls by dose curve; note: series mostly up to about 58 µM). An outline of the steps:
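Agonist-mode intracellular calcium readout: kinetic fluorescence over 3 min at 1 s intervals after compound addition to TRHR-HEK293 cells (18 h seeded, 2 h dye-loaded at 37 C). Fifteen concentrations, triplicates.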

Test [9] can be described thus: Caspase-3/7 induction in HepG2 cells by small molecules, qHTS assay (AID 1346978). Note: nearly all actives have a fitted effect of over 15% in size. An outline of the steps: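 Wild-type HepG2 cells, 2,000/well, settled 5 hr at 37 C and 5% CO2, then compound-treated for 17 hr; caspase-3/7 activity read by luminescent Caspase-Glo 3/7 after 30 min at room temperature.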
A short description of test [10]: Caspase-3/7 induction in CHO-K1 cells by small molecules, qHTS cell viability counter screen (AID 1346979). Note: nearly all actives have a fitted effect of over 35% in size. Note: potency is the fitted concentration of half-maximal effect. The method in brief: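 Cytotoxicity counter screen: CellTiter-Fluor added to compound-treated wild-type CHO-K1 cells at 16 h (37C, 5% CO2), fluorescence measured 1 h later; same wells as caspase-3/7 measurement.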
Test [11] is described as follows: Caspase-3/7 induction in CHO-K1 cells by small molecules, qHTS assay (AID 1346980). Note: nearly all actives have a fitted effect of over 15% in size. An outline of the steps: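 Wild-type CHO-K1 cells exposed to compounds for 17hr at 37 C, 5% CO2. Caspase-3/7 activity then measured by Caspase-Glo 3/7 luminescence after 30min at room temperature.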
Test [12] in a line: Caspase-3/7 induction in HepG2 cells by small molecules, qHTS cell viability counter screen (AID 1346981). Note: series mostly up to about 92 µM; nearly all actives have a fitted effect of over 30% in size. The method in brief: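 Treatment of HepG2 cells with DMSO-delivered compounds ran 16 hr at 37 C following a 5-hr pre-incubation of 2,000 cells/well. CellTiter-Fluor fluorescence, read after 1 hr, served as the viability measure in a qHTS format.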
The target in test [13] is Nuclear receptor subfamily 1 group I member 2 (Homo sapiens) (UniProt O75469). Kind of test: Human pregnane X receptor (PXR) small molecule agonists, qHTS assay (AID 1346982). Note: nearly all actives have a fitted effect of over 35% in size. Note: potency is the fitted concentration of half-maximal effect. The method in brief:
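Stable HepG2 line reporting PXR-mediated CYP3A4 expression via luciferase. Treatment: 24 hr with compounds in DMSO at 37 C. Detection: ONE-Glo luminescence.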

Test [14] shares this target. Kind of test: CYP3A4 induction through human pregnane X receptor (PXR) by small molecules, qHTS assay (AID 1346984). Note: nearly all actives have a fitted effect of over 40% in size. Note: potency is the fitted concentration of half-maximal effect. The method in brief:
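After 24 h at 37C with compound, DPX-2 cells (HepG2, co-transfected PXR response element and CYP3A4 promoter-luciferase) got 3uM final P450-Glo Luciferin-IPA for 3 h; One-Glo luminescence followed.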

Test [15] has the same target. Kind of test: Human pregnane X receptor (PXR) activation by small molecules, qHTS assay (AID 1346985). Note: nearly all actives have a fitted effect of over 40% in size. Note: potency is the fitted concentration of half-maximal effect. An outline of the steps: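 DPX-2 cells (HepG2 co-transfected with a PXR response element and a CYP3A4-promoter luciferase construct) were seeded at 2,000 per well, rested 5 hr at 37C, then exposed to DMSO-dissolved compounds for 24 hr. Activation was read as luciferase luminescence.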

In test [16] the target is Cytochrome P450 2D6 (Homo sapiens) (UniProt P10635). Kind of test: Cytochrome P450 Family 2 Subfamily D Member 6 (CYP2D6) small molecule antagonists: luciferase reporter qHTS assay (AID 1671196). Note: nearly all actives have a fitted effect of over 50% in size. Note: potency is the fitted concentration of half-maximal effect. The method in brief: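 Chemicals tested for interference with CYP2D6 activity; proluciferin substrate, NADPH regeneration, 1 h at room temperature, luminescent detection.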
Sequence of Cytochrome P450 2D6 (Homo sapiens) (P10635 whole entry, looked up): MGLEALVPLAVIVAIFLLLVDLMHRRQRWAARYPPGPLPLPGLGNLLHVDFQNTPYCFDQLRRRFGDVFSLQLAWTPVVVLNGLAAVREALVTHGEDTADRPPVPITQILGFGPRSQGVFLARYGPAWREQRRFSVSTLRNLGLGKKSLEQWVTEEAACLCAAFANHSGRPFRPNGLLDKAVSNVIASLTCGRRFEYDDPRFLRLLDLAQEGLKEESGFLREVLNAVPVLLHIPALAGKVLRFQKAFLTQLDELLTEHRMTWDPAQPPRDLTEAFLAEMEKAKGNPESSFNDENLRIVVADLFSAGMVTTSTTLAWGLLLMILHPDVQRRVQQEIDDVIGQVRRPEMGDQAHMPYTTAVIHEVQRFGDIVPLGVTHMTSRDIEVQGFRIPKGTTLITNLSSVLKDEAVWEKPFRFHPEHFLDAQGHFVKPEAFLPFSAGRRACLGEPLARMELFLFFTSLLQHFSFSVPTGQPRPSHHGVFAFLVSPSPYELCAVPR
For orientation: A reporter such as luciferase makes a cellular process visible.

Test [17] is described as follows: Human pregnane X receptor (PXR) small molecule agonists, qHTS cell viability counter screen (AID 1346977). Note: nearly all actives have a fitted effect of over 50% in size. The method in brief:
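Same-well viability read: CellTiter-Fluor added after 23 hr compound exposure, fluorescence measured 1 hr later. Cells were PXR-Luc HepG2 seeded at 2,000/well in 5% charcoal-stripped FBS medium, rested 5 hr before dosing at 37 C.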

Test [18] can be described thus: qHTS assay to identify small molecule antagonists of the progesterone receptor (PR) signaling pathway - cell viability counter screen (AID 1346798). Note: nearly all actives have a fitted effect of over 50% in size. Note: potency is the fitted concentration of half-maximal effect. An outline of the steps:
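Cytotoxicity read as CellTiter-Glo luminescence (30 min, room temperature) in the same wells as the beta-lactamase readout. HEK293T PR-UAS-bla cells in charcoal-stripped 2% FBS received compound and R5020, then 16 h at 37C, 5% CO2.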

The nature of test [19]: qHTS assay to identify small molecule agonists of the progesterone receptor (PR) signaling pathway - cell viability counter screen (AID 1346799; calls by dose curve; note: nearly all actives have a fitted effect of over 45% in size; note: potency is the fitted concentration of half-maximal effect). The method in brief:
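Cytotoxicity measured by CellTiter-Glo luminescence (30 min, RT) in the same wells as the PR beta-lactamase agonist read. Those HEK293T cells had 16 h compound treatment at 37 C in 2% charcoal-stripped FBS medium.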

Test [20] addresses Nuclear receptor subfamily 1 group I member 2 (Rattus norvegicus) (UniProt Q9R1A7). Put plainly: Rat pregnane X receptor (rPXR) activation by small molecules, qHTS assay (AID 1346983). Note: nearly all actives have a fitted effect of over 20% in size. As to conditions: rPXR luciferase reporter cells, One-Glo luminescence, 24 h; max activation: hits give high values. The method in brief: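 Cell-based rPXR activation assay: rPXR cells, 2,000 per well, rested 5hr at 37 C, then exposed to compounds in DMSO for 24 hr at 37 C. Luciferase activity read by One-Glo luminescence after 30 min at room temperature.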
% is set by controls: 0 for no effect and ±100 for the full control effect.

Sequence of Nuclear receptor subfamily 1 group I member 2 (Homo sapiens) (O75469 whole entry, looked up): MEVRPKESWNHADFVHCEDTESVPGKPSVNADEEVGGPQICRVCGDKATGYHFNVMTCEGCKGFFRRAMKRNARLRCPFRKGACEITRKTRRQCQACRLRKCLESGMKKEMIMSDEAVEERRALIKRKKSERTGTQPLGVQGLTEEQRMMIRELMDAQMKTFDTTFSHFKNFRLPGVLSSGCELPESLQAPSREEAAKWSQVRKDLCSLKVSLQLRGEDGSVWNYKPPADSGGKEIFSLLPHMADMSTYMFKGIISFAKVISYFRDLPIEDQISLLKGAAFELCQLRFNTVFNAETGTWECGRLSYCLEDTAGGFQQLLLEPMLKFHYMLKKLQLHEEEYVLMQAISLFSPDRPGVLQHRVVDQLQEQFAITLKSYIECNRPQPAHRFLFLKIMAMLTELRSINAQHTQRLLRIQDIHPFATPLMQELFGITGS
Sequence of Progesterone receptor (Homo sapiens) (P06401 whole entry, looked up): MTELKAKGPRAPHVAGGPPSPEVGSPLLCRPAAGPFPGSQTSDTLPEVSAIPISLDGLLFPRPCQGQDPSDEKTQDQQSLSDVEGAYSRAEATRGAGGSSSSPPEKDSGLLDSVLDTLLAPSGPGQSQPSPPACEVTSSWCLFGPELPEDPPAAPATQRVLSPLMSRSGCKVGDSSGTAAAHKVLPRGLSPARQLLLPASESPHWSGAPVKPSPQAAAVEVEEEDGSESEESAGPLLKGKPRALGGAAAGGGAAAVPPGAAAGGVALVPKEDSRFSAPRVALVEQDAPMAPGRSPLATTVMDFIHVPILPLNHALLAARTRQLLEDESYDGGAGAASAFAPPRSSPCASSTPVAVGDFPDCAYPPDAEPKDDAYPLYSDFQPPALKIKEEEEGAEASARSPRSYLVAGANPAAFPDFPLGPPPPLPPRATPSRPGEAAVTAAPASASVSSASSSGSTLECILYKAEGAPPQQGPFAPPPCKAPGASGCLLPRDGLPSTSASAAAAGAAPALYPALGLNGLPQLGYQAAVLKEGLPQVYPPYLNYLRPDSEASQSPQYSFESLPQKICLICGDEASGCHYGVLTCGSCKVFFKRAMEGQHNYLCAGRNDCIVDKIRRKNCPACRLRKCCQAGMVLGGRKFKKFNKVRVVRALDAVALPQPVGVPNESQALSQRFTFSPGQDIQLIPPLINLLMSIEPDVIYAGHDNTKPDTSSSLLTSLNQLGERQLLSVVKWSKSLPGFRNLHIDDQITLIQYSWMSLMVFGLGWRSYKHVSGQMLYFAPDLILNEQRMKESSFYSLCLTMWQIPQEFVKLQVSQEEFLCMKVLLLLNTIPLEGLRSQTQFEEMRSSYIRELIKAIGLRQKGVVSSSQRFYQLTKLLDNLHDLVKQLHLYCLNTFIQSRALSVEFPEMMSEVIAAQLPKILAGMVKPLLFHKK
Sequence of Nuclear receptor subfamily 1 group I member 2 (Rattus norvegicus) (Q9R1A7 whole entry, looked up): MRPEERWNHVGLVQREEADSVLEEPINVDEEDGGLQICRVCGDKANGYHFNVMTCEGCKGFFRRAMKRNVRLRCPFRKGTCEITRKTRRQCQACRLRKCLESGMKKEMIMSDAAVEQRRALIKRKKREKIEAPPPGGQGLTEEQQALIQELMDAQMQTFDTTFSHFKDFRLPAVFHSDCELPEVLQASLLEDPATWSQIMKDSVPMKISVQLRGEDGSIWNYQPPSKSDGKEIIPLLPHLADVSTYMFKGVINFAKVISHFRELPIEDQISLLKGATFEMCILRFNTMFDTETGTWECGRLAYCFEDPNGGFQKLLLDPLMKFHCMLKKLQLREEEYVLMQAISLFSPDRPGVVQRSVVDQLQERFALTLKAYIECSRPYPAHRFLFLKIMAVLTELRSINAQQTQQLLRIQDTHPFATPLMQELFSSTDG

`O=S1(=O)c2cccc3cccc(c23)N1CCCN1CCN(c2ccc(F)cc2)CC1`: the Potency entry in test [1], in [4], in test [5], in test [8], in [10] and in [11] was “inactive” in each case. Moreover, the Potency entry in test [12] and in test [14] was “inactive” each time. In addition, the molecule was classed as inactive in test [2], in test [6], in [7] and in test [9]. In addition, the Potency was 18.8 µM (active) in test [3], 4.73 µM (active) in [13], 15.8 µM (active) in [15] and 1.55 µM (active) in [16].

With `O=C(O)C(c1ccc(Cl)cc1)c1ccc(Cl)cc1`, the Potency entry in test [1], in test [3], in test [4], in test [5], in test [8] and in test [17] was “inactive” in each case. Also, the Potency entry in [10], in [11], in test [13] and in [16] was “inactive” throughout. Also, the call in test [2], in test [6] and in test [7] was inactive.

Turning to `CC(C)(C)c1cc(CCC(=O)OCC(COC(=O)CCc2cc(C(C)(C)C)c(O)c(C(C)(C)C)c2)(COC(=O)CCc2cc(C(C)(C)C)c(O)c(C(C)(C)C)c2)COC(=O)CCc2cc(C(C)(C)C)c(O)c(C(C)(C)C)c2)cc(C(C)(C)C)c1O`, the Potency result in test [1], in test [18], in test [19], in [4], in [8] and in test [17] was “inactive” each time. Besides, the Potency result in test [10], in test [11], in test [12], in [13] and in test [16] was “inactive” in each case. The molecule was classed as inactive in test [2], in [6], in test [7] and in [9].

For `CN1CCC(OC(c2ccccc2)c2ccccc2)CC1`, the Potency entry in [1], in [3], in [4], in test [8], in [10] and in test [11] was “inactive” each time. Also, the Potency entry in test [12] is “inactive”. For the same molecule, the molecule was classed as inactive in test [2], in test [6], in [7] and in test [9].

In the case of `FC(F)(F)C(F)(F)C(F)(F)C(F)(F)C(F)(F)C(F)(F)CCI`, the Potency entry in [1], in test [18], in test [19], in test [4], in [5] and in test [8] was “inactive” throughout. For the same molecule, the Potency result in test [17], in test [10], in test [11], in [12] and in test [13] was “inactive” in each case. The call in test [2], in test [6], in test [7] and in test [9] was inactive.

Turning to `COCCOCCOCCOCCOC`, the Potency entry in [1], in test [4], in [5], in test [8], in test [17] and in test [10] was “inactive” each time. In addition, the Potency entry in [11], in test [13] and in [16] was “inactive” in each case. Further, the molecule was called inactive in test [2], in [6], in test [7] and in test [9]. Besides, the Potency in test [18] and in test [19] was 21.7 µM (active) each time.

Turning to `Cc1ccccc1N=Nc1ccc(N=Nc2c(O)ccc3ccccc23)c(C)c1`, the Potency entry in test [1], in test [3], in [19], in test [4], in test [8] and in [11] was “inactive” each time. In addition, the Potency result in test [13], in test [15] and in test [16] was “inactive” throughout. Also, the molecule was called inactive in test [2], in test [6], in test [7] and in [9]. The Potency is 13.3 µM (active) in test [10] and 7.94 µM (active) in test [14]. Also, the max activation in test [20] was 6.7%.
